# Experimental data reported in PubChem BioAssay (NCI).
# The panel holds about 79,000 compounds, 15% with a hit somewhere; the sample as a whole holds those more often. Unmarked numbers belong to inactive results. Calls of active or inactive are those of the source. Cut-off read from the data, not from the text of the source: active = growth inhibition above about 70%; inactive = the rest.
# Tests used:
# [1] = NCI Yeast Anticancer Drug Screen. Data for the rad52 strain (AID 147);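 note: 0% = growth of vehicle-treated control cultures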; conditions: S. cerevisiae rad52 mutant growth inhibition, active compounds read high
# How it was run: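 Yeast strain carrying a DNA damage repair alteration was exposed to test compounds. Growth inhibition was measured relative to vehicle-treated controls.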
# [2] = NCI Yeast Anticancer Drug Screen. Data for the wt1 strain (AID 149);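 note: 0% = growth of vehicle-treated wt1 cultures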; conditions: S. cerevisiae wt1 strain (SPY 50644) growth inhibition, active compounds read high
# How it was run: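 Compounds are added to wt1 yeast cultures. Growth is then measured. Inhibition is expressed relative to vehicle-treated controls.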
# [3] = NCI Yeast Anticancer Drug Screen. Data for the rad50EPP+ strain (AID 151);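 note: 0% = growth of vehicle-treated control cultures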; conditions: S. cerevisiae rad50 mutant strain, active compounds read high
# How it was run: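 Yeast strain carrying rad50 alteration (rad50EPP+) exposed to compounds; growth inhibition measured relative to vehicle-treated controls.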
# [4] = NCI Yeast Anticancer Drug Screen. Data for the mgt1 strain (AID 153); conditions: S. cerevisiae mgt1 mutant growth inhibition, active compounds read high
# How it was run: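 Yeast mgt1 strain (DNA repair/cell-cycle alteration panel) exposed to compounds; growth inhibition measured relative to vehicle-treated controls.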
# [5] = NCI Yeast Anticancer Drug Screen. Data for the rad50 strain (AID 155);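 note: 0% = growth of vehicle-only cultures of the same strain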; conditions: S. cerevisiae rad50 strain growth inhibition, active compounds read high
# How it was run: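 Inhibition values express reduced yeast growth in compound-treated cultures relative to vehicle-treated controls.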
# [6] = NCI Yeast Anticancer Drug Screen. Data for the mec2-1 strain (AID 157); conditions: S. cerevisiae mec2-1 strain, active compounds read high
# How it was run: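 mec2-1 yeast strain, carrying an alteration in DNA damage repair or cell cycle control, was exposed to compounds; growth inhibition was measured relative to vehicle-treated controls.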
# [7] = NCI Yeast Anticancer Drug Screen. Data for the rad14 strain (AID 159);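 note: 0% = growth of vehicle-treated control cultures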; conditions: S. cerevisiae rad14 strain growth inhibition, active compounds read high
# How it was run: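 A mutant yeast strain defective in DNA damage repair is treated with compound; inhibition of its growth is scored against untreated, vehicle-exposed cultures.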
# [8] = NCI Yeast Anticancer Drug Screen. Data for the sgs1 mgt1 strain (AID 161);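 note: 0% = growth of cultures given vehicle only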; conditions: S. cerevisiae sgs1 mgt1 strain, active compounds read high
# How it was run: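 Percent growth inhibition was derived by comparing compound-exposed mutant yeast with vehicle-exposed cultures. The strain carries alterations in DNA damage repair.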
# [9] = NCI Yeast Anticancer Drug Screen. Data for the CLN2oe strain (AID 163);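 note: 0% = growth of vehicle-only control cultures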; conditions: S. cerevisiae CLN2oe strain, active compounds read high
# How it was run: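 Yeast cells carrying a defined cell-cycle control alteration were exposed to test compounds. Growth inhibition was scored against vehicle-treated control cultures.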
# [10] = NCI Yeast Anticancer Drug Screen. Data for the cln2 rad14 strain (AID 165);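 note: 0% = growth equal to vehicle treated cultures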; conditions: S. cerevisiae cln2 rad14 strain, active compounds read high
# How it was run: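 Yeast carrying cln2 and rad14 alterations (cell cycle control and DNA damage repair) were exposed to compounds. Growth inhibition was measured against vehicle-treated controls.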
# [11] = NCI Yeast Anticancer Drug Screen. Data for the bub3 strain (AID 167); conditions: S. cerevisiae bub3 mutant strain, active compounds read high
# How it was run: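 Steps: expose the mutant yeast strain to compound; grow alongside vehicle-treated cultures; measure growth; express inhibition against the vehicle cultures.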
# [12] = NCI Yeast Anticancer Drug Screen. Data for the wt2 strain (AID 169);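 note: 0% = growth of vehicle-treated yeast cultures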; conditions: S. cerevisiae wt2 strain growth inhibition, active compounds read high
# How it was run: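 Yeast cells were exposed to test compounds, and growth inhibition was measured relative to vehicle-treated controls.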
# [13] = NCI Yeast Anticancer Drug Screen. Data for the mlh1 strain (AID 171);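 note: 0% = growth of vehicle-treated control cultures of the same strain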; conditions: S. cerevisiae mlh1 strain growth inhibition, active compounds read high
# How it was run: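 Yeast carrying a defined genetic alteration in DNA damage repair or cell cycle control were exposed to test compounds. Growth inhibition was measured relative to vehicle-treated controls.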
# [14] = NCI Yeast Anticancer Drug Screen. Data for the sgs1 strain (AID 173);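 note: 0% = growth of vehicle-only control cultures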; conditions: S. cerevisiae sgs1 mutant, active compounds read high
# How it was run: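 Yeast mutant strains carrying defined defects in DNA damage repair or cell cycle control were exposed to test compounds. Growth inhibition was scored against vehicle-treated controls.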
# [15] = NCI Yeast Anticancer Drug Screen. Data for the mlh1 rad18 strain (AID 175); conditions: S. cerevisiae mlh1 rad18 strain growth inhibition, active compounds read high
# How it was run: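 Growth inhibition of the yeast strain was measured after compound exposure and expressed relative to vehicle-treated controls. The strain carries defined defects in DNA damage repair.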
# [16] = NCI Yeast Anticancer Drug Screen. Data for the rad18 strain (AID 177); conditions: S. cerevisiae rad18 mutant growth inhibition, active compounds read high
# How it was run: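 Yeast carrying a defined DNA damage repair alteration were exposed to compounds. Growth inhibition was expressed relative to vehicle-treated controls.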
# [17] = at 5.0 µM (retest, dose inferred, filed as 0.5)
# [18] = at 50.0 µM (retest, dose inferred, filed as 5.0)
smiles,measurement,setting,value
Cc1cc(C(C)(C)CC(C)(C)C)cc(O)c1O,growth inhibition,[1]; at 1.2 µM,12%
same,growth inhibition,[1]; at 3.7 µM,34%
same,growth inhibition,[1]; at 11.0 µM,77% (active)
same,growth inhibition,[1]; at 33.0 µM,96% (active)
same,growth inhibition,[1]; at 100.0 µM,98% (active)
same,growth inhibition,[2]; at 1.2 µM,-19%
same,growth inhibition,[2]; at 3.7 µM,9%
same,growth inhibition,[2]; at 11.0 µM,70% (active)
same,growth inhibition,[2]; at 33.0 µM,94% (active)
same,growth inhibition,[2]; at 100.0 µM,98% (active)
same,growth inhibition,[3]; at 1.2 µM,44%
same,growth inhibition,[3]; at 3.7 µM,69%
same,growth inhibition,[3]; at 11.0 µM,79% (active)
same,growth inhibition,[3]; at 33.0 µM,83% (active)
same,growth inhibition,[3]; at 100.0 µM,88% (active)
same,growth inhibition,[4]; at 1.2 µM,23%
same,growth inhibition,[4]; at 3.7 µM,40%
same,growth inhibition,[4]; at 11.0 µM,87% (active)
same,growth inhibition,[4]; at 33.0 µM,97% (active)
same,growth inhibition,[4]; at 100.0 µM,98% (active)
same,growth inhibition,[5]; at 1.2 µM,-7%
same,growth inhibition,[5]; at 3.7 µM,12%
same,growth inhibition,[5]; [17],95% (active)
same,growth inhibition,[5]; at 11.0 µM,69%
same,growth inhibition,[5]; at 33.0 µM,93% (active)
same,growth inhibition,[5]; [18],99% (active)
same,growth inhibition,[5]; at 50.0 µM,92% (active)
same,growth inhibition,[5]; at 100.0 µM,97% (active)
same,growth inhibition,[6]; at 1.2 µM,29%
same,growth inhibition,[6]; at 3.7 µM,37%
same,growth inhibition,[6]; [17],97% (active)
same,growth inhibition,[6]; at 11.0 µM,72% (active)
same,growth inhibition,[6]; at 33.0 µM,95% (active)
same,growth inhibition,[6]; [18],100% (active)
same,growth inhibition,[6]; at 50.0 µM,91.9% (active)
same,growth inhibition,[6]; at 100.0 µM,99% (active)
same,growth inhibition,[7]; at 1.2 µM,-7%
same,growth inhibition,[7]; at 3.7 µM,9%
same,growth inhibition,[7]; at 11.0 µM,80% (active)
same,growth inhibition,[7]; at 33.0 µM,93% (active)
same,growth inhibition,[7]; at 100.0 µM,97% (active)
same,growth inhibition,[8]; [17],4%
same,growth inhibition,[8]; [18],97% (active)
same,growth inhibition,[9]; at 1.2 µM,2%
same,growth inhibition,[9]; at 3.7 µM,35%
same,growth inhibition,[9]; at 11.0 µM,81% (active)
same,growth inhibition,[9]; at 33.0 µM,97% (active)
same,growth inhibition,[9]; at 100.0 µM,98% (active)
same,growth inhibition,[10]; [17],37%
same,growth inhibition,[10]; [18],95% (active)
same,growth inhibition,[11]; at 1.2 µM,1%
same,growth inhibition,[11]; at 3.7 µM,19%
same,growth inhibition,[11]; [17],21%
same,growth inhibition,[11]; at 11.0 µM,74% (active)
same,growth inhibition,[11]; at 33.0 µM,97% (active)
same,growth inhibition,[11]; [18],99% (active)
same,growth inhibition,[11]; at 100.0 µM,98% (active)
same,growth inhibition,[12]; at 1.2 µM,2%
same,growth inhibition,[12]; at 3.7 µM,27%
same,growth inhibition,[12]; at 11.0 µM,71% (active)
same,growth inhibition,[12]; at 33.0 µM,89% (active)
same,growth inhibition,[12]; at 100.0 µM,54%
same,growth inhibition,[13]; at 1.2 µM,6%
same,growth inhibition,[13]; at 3.7 µM,20%
same,growth inhibition,[13]; at 11.0 µM,85% (active)
same,growth inhibition,[13]; at 33.0 µM,88% (active)
same,growth inhibition,[13]; at 100.0 µM,99% (active)
same,growth inhibition,[14]; at 1.2 µM,14%
same,growth inhibition,[14]; at 3.7 µM,35%
same,growth inhibition,[14]; at 11.0 µM,82% (active)
same,growth inhibition,[14]; at 33.0 µM,92% (active)
same,growth inhibition,[14]; at 100.0 µM,97% (active)
same,growth inhibition,[15]; [17],83% (active)
same,growth inhibition,[15]; [18],100% (active)
same,growth inhibition,[15]; at 50.0 µM,92% (active)
same,growth inhibition,[16]; at 1.2 µM,5%
same,growth inhibition,[16]; at 3.7 µM,23%
same,growth inhibition,[16]; at 11.0 µM,88% (active)
same,growth inhibition,[16]; at 33.0 µM,96% (active)
same,growth inhibition,[16]; at 100.0 µM,98% (active)
CCOC(=O)C1=C(C)NC(C)=C(C(=O)OCC)C1c1ccccc1Cl,growth inhibition,[1]; at 1.2 µM,-25%
same,growth inhibition,[1]; at 3.7 µM,-10%
same,growth inhibition,[1]; at 11.0 µM,4%
same,growth inhibition,[1]; at 33.0 µM,42%
same,growth inhibition,[1]; at 100.0 µM,93% (active)
same,growth inhibition,[2]; at 1.2 µM,-8%
same,growth inhibition,[2]; at 3.7 µM,3%
same,growth inhibition,[2]; at 11.0 µM,-6%
same,growth inhibition,[2]; at 33.0 µM,40%
same,growth inhibition,[2]; at 100.0 µM,95% (active)
same,growth inhibition,[3]; at 1.2 µM,-5%
same,growth inhibition,[3]; at 3.7 µM,13%
same,growth inhibition,[3]; at 11.0 µM,9%
same,growth inhibition,[3]; at 33.0 µM,17%
same,growth inhibition,[3]; at 100.0 µM,26%
same,growth inhibition,[4]; at 1.2 µM,14%
same,growth inhibition,[4]; at 3.7 µM,14%
same,growth inhibition,[4]; at 11.0 µM,19%
same,growth inhibition,[4]; at 33.0 µM,54%
same,growth inhibition,[4]; at 100.0 µM,96% (active)
same,growth inhibition,[5]; at 1.2 µM,9%
same,growth inhibition,[5]; at 3.7 µM,23%
same,growth inhibition,[5]; [17],54%
same,growth inhibition,[5]; at 11.0 µM,29%
same,growth inhibition,[5]; at 33.0 µM,48%
same,growth inhibition,[5]; [18],100% (active)
same,growth inhibition,[5]; at 50.0 µM,90% (active)
same,growth inhibition,[5]; at 100.0 µM,91% (active)
same,growth inhibition,[6]; at 1.2 µM,8%
same,growth inhibition,[6]; at 3.7 µM,-2%
same,growth inhibition,[6]; [17],52%
same,growth inhibition,[6]; at 11.0 µM,-2%
same,growth inhibition,[6]; at 33.0 µM,51%
same,growth inhibition,[6]; [18],99% (active)
same,growth inhibition,[6]; at 50.0 µM,91.7% (active)
same,growth inhibition,[6]; at 100.0 µM,95% (active)
same,growth inhibition,[7]; at 1.2 µM,-4%
same,growth inhibition,[7]; at 3.7 µM,-10%
same,growth inhibition,[7]; at 11.0 µM,10%
same,growth inhibition,[7]; at 33.0 µM,53%
same,growth inhibition,[7]; at 100.0 µM,93% (active)
same,growth inhibition,[8]; [17],-15%
same,growth inhibition,[8]; [18],91% (active)
same,growth inhibition,[9]; at 1.2 µM,-13%
same,growth inhibition,[9]; at 3.7 µM,-22%
same,growth inhibition,[9]; at 11.0 µM,38%
same,growth inhibition,[9]; at 33.0 µM,56%
same,growth inhibition,[9]; at 100.0 µM,94% (active)
same,growth inhibition,[10]; [17],43%
same,growth inhibition,[10]; [18],90% (active)
same,growth inhibition,[11]; at 1.2 µM,35%
same,growth inhibition,[11]; at 3.7 µM,34%
same,growth inhibition,[11]; [17],26%
same,growth inhibition,[11]; at 11.0 µM,4%
same,growth inhibition,[11]; at 33.0 µM,62%
same,growth inhibition,[11]; [18],84% (active)
same,growth inhibition,[11]; at 100.0 µM,95% (active)
same,growth inhibition,[12]; at 1.2 µM,14%
same,growth inhibition,[12]; at 3.7 µM,11%
same,growth inhibition,[12]; at 11.0 µM,20%
same,growth inhibition,[12]; at 33.0 µM,49%
same,growth inhibition,[12]; at 100.0 µM,96% (active)
same,growth inhibition,[13]; at 1.2 µM,-38%
same,growth inhibition,[13]; at 3.7 µM,-31%
same,growth inhibition,[13]; at 11.0 µM,-25%
same,growth inhibition,[13]; at 33.0 µM,41%
same,growth inhibition,[13]; at 100.0 µM,93% (active)
same,growth inhibition,[14]; at 1.2 µM,26%
same,growth inhibition,[14]; at 3.7 µM,28%
same,growth inhibition,[14]; at 11.0 µM,38%
same,growth inhibition,[14]; at 33.0 µM,67%
same,growth inhibition,[14]; at 100.0 µM,96% (active)
same,growth inhibition,[15]; [17],36%
same,growth inhibition,[15]; [18],99% (active)
same,growth inhibition,[15]; at 50.0 µM,90.4% (active)
same,growth inhibition,[16]; at 1.2 µM,2%
same,growth inhibition,[16]; at 3.7 µM,18%
same,growth inhibition,[16]; at 11.0 µM,20%
same,growth inhibition,[16]; at 33.0 µM,50%
same,growth inhibition,[16]; at 100.0 µM,93% (active)
